The source made the active and inactive calls. Rule for the calls: active = hit-call score of the fitted dose curve at least 0.9, where 1 is the maximum; inactive = score below 0.9.
molecular target: human Flt-1 (VEGFR1) (FLT1) Receptor Tyrosine Kinase, FLT1 (gene 2321) (UniProt P17948); assay: ERF_FR_ENZ_hFLT1: Eurofins (ERF) Enzymatic Radiometric [Km ATP] KinaseProfiler LeadHunter Assay for human Flt-1 (VEGFR1) (FLT1) Receptor Tyrosine Kinase
Method: ERF_FR_ENZ_hFLT1 is a biochemical, single-readout assay that uses extracted gene-proteins in a cell-free assay. Measurements were taken 0.25 hour after chemical dosing in a 96-well plate. See Flt-1 (VEGFR1) Human RTK Kinase Enzymatic LANCE Assay [Km ATP], Cerep.ERF_FR_ENZ_hFLT1 is an assay component calculated from the ERF_FR_ENZ_hFLT1 assay. It is designed to measure enzyme activity using a type of enzyme reporter as detected by fluorescence intensity with LANCE technology.Data from the assay component ERF_FR_ENZ_hFLT1 was analyzed at the assay endpoint, ERF_FR_ENZ_hFLT1, in the positive analysis fitting direction relative to DMSO as the negative control and baseline of activity. Using a type of enzyme reporter, loss-of-signal activity can be used to understand changes in enzymatic activity as they relate to gene FLT1. To generalize the intended target to other relatable targets, this assay endpoint is annotated to the kinase intended target family, where the subfamily is receptor tyrosine kinase.
Flt1 (h) is incubated with 8 mM MOPS pH 7.0, 0.2 mM EDTA, 250 uM […], 10 mM MgAcetate and [g- 33P]-ATP (specific activity and concentration as required). The reaction is initiated by the addition of the Mg/ATP mix. After incubation for 40 minutes at room temperature, the reaction is stopped by the addition of phosphoric acid to a concentration of 0.5%. […]

Sequence of human Flt-1 (VEGFR1) (FLT1) Receptor Tyrosine Kinase, FLT1 (gene 2321) (P17948 whole entry, looked up): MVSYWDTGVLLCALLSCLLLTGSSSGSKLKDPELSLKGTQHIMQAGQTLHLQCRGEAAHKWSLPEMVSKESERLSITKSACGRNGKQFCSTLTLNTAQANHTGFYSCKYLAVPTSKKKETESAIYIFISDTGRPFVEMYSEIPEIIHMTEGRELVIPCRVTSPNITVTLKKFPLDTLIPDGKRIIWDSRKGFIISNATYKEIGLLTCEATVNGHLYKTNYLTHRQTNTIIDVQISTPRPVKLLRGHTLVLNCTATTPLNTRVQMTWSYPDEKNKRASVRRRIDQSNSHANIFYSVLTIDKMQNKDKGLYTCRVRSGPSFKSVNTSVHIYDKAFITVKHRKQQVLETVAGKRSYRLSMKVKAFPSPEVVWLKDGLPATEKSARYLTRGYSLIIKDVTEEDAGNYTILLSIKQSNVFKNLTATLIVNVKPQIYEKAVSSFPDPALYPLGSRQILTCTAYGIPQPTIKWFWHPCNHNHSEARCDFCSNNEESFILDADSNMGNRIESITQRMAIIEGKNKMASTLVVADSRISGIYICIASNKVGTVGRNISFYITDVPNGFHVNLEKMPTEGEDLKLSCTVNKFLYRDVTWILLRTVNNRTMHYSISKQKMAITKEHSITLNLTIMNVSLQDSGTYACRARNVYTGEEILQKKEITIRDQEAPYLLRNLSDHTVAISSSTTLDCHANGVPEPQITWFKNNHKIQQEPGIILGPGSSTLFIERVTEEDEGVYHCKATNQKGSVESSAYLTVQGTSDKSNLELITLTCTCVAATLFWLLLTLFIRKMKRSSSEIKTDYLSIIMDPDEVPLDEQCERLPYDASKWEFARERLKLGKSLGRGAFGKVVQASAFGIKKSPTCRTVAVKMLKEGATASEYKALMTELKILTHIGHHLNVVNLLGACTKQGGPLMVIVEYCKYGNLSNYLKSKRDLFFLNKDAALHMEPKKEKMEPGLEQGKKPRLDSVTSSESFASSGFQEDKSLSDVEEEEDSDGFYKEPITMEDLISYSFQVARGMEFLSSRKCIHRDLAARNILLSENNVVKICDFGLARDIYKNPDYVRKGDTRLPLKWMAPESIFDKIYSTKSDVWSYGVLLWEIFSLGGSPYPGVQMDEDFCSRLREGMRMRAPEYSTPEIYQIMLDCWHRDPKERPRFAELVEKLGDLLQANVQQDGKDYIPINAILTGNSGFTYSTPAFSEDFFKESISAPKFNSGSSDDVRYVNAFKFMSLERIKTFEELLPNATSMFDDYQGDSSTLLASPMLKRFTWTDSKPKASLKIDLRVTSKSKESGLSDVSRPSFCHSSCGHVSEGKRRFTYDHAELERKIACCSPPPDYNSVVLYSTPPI

Q: Which outcome does the source give for O=C(/C=C/c1ccc(O)cc1)CC(=O)/C=C/c1ccc(O)cc1 here?
A: inactive

Source: PubChem BioAssay AID2284087 (EPA ToxCast)
